Mot1-301 SUMO: blocks SUMOylation pathway, rescuing yeast Mot1-301 growth; 320,000 compounds, 1% hits; S. cerevisiae Mot1-301 growth rescue, ATP luminescence, 38.5C; percent above DMSO median, 100 means doubled; AID 2716; growth rescue, % at 18.8 µM;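 active = every valid replicate shows activation above 250% relative to neutral control wells; inactive = the rest, any valid replicate at or below 250%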
VLA-4 inh: inhibition in a human VLA-4 binding assay | VLA-4 expressing cells, ligand binding flow cytometry | inhibition, % (about 7 µM as worked out from the volumes in the protocol) | 330,000 compounds, 0.2% hits; in the data active = inhibition above about 50%
Target sequence (P13612 whole entry, looked up): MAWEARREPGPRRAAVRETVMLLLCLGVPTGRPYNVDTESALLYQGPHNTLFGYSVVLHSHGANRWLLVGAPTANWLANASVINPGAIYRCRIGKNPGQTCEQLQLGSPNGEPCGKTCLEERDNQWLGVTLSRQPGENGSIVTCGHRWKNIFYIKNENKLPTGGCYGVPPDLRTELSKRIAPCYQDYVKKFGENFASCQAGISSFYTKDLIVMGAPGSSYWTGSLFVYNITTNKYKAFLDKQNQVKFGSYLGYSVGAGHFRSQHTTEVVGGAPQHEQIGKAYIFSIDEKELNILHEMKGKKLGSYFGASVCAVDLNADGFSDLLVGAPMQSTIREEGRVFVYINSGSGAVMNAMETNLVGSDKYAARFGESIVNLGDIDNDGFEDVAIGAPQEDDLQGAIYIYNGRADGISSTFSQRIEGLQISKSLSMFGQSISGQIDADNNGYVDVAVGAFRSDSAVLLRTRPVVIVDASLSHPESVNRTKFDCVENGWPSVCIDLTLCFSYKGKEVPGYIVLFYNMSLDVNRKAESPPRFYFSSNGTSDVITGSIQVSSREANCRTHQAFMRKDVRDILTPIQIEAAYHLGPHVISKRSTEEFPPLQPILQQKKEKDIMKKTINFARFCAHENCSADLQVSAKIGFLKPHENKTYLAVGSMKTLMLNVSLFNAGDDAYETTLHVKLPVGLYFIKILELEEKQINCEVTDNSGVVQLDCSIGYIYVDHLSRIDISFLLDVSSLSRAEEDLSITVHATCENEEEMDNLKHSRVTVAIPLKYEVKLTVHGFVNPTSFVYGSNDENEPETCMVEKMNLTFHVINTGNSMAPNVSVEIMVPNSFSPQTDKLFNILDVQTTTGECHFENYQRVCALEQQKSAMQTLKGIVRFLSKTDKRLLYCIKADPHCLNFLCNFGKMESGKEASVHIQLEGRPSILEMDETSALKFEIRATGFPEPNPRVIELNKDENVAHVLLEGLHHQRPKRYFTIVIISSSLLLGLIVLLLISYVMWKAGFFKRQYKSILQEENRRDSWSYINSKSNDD
ALR inh: inhibitors of human sulfhydryl oxidase ALR; P55789; purified ALR, DTT oxidation, H2O2 HRP-luminol luminescence; inhibition, % (concentration not given with the values); 290,000 compounds, 3.8% hits;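 active = mean replicate inhibition above about 79%, with every replicate also reaching it, limit read from the data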
A1 inh: inhibitors of the anti-apoptotic protein A1, read as caspase activation | MEF A1-2A-BIM cells, Caspase-Glo 3/7 luminescence, 3 h; percent of clofoctol response, vehicle zero | caspase activation, % (test concentration not listed) | AID 2462 | 330,000 compounds, 0.066% hits;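 active = over half of replicate activation scores above 10%, or exactly half above 10 with the replicate mean above 10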
Efflux pump inh: blocks antifungal efflux pumps in multiplex yeast assay. S. cerevisiae Candida pump triplex, Nile Red efflux. inhibition, % at 10 µM. 330,000 compounds, 0.44% hits;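 active = plate passing quality check with inhibition over a set limit, or well fluorescence over plate mean plus 4 SD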;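 also: Nile Red retained in pooled yeast measured as flow cytometry median fluorescence; higher means more Nile Red kept so more efflux inhibition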
AHR act: activates the human aryl hydrocarbon receptor; AHR-responsive luciferase reporter cells, luminescence; 320,000 compounds, 2.5% hits; activation, % at 5 µM; AID 2796; in the data active = activation above about 47%
Of the large screens only hits and unclear results are named; the others gave an inactive call. Only some compounds are listed: those with a hit (about 7.2% of all), similar ones and a draw of the others.

CCOC(=O)N/N=C\C=C\c1ccc2c(c1)OCO2	AHR act 49.5
CCN(CC)c1ccc(/C=N/NC(=S)NCc2ccc(OC)cc2)cc1	AHR act 48.6
Cn1cc(-c2cccc(C(F)(F)F)c2)cc(C#N)c1=O	none
CSc1nc(N)c2c(C)c(C)sc2n1	none
Nc1ccccc1C(O)(Cc1ccccc1)c1ccccc1 (stereo not given)	ALR inh 99
C=C(C(=O)c1ccccc1)C(C)C(=C)C(=O)c1ccccc1	ALR inh 87.2
O=C(CSCc1ccc(F)cc1)N1CCN(c2ccc(F)cc2)CC1	ALR inh 97.8
CC(Nc1ccc(F)cc1F)C(=O)NC(=O)NC1CCCCC1 (stereo not given)	none
Cc1c(C#N)c(NC(=O)CCl)n(Cc2ccc(F)cc2)c1C	none
COc1cc(Cl)ccc1OCc1cc(C(=O)N(C)CC2CCCCO2)no1 (stereo not given)	none
CC(=O)NS(=O)(=O)c1ccc(NC(=O)c2ccccn2)cc1	none
CCOC(=O)c1oc2ccccc2c1NC(=O)c1cccc(OC)c1	none
COc1ccc(/C=C/C2=CCN(Cc3ccc(OC)cc3)CC2)cc1	none
CC(OC(=O)/C=C/c1ccc2ccccc2n1)C(=O)N(C)c1ccccc1 (stereo not given)	none
O=C(CN(C(=O)CCC(=O)Nc1nccs1)c1ccccc1F)NCc1ccc(F)cc1	none
CCOC(=O)CSc1ccc(C(=O)Nc2ccc(OC)cc2)cn1	AHR act 57.2
Cc1cc(C(=O)N2CCN(Cc3ccc4c(c3)OCO4)CC2)on1	none
O=C(CN1CCCC1)NN=C(c1ccccc1)c1ccccc1	Mot1-301 SUMO 391.9
Cn1c(=N)n(CC(=O)c2cccs2)c2ccccc21	AHR act 49.4 (no result: ALR inh)
Cc1ccc(NC(=O)CSCC(=O)O)cc1	ALR inh 97.8
CCCN(CCC)CCCNC(=O)CS(=O)Cc1nc(-c2ccc(OC)c(OC)c2)oc1C (stereo not given)	ALR inh 100
CC(=O)NC1C(=O)N=C(SC(C)C(=O)Nc2cccc(Cl)c2)NC1=O (stereo not given)	ALR inh 97.7
O=C(CSc1ccccc1)N1CCCC(N2CCN(c3ccccc3)CC2)C1 (stereo not given)	ALR inh 99
O=C(CN1C(=O)CCSc2ccccc21)Nc1ccc2c(c1)OCCO2	none
COc1ccc(NC(=S)N(CCO)Cc2cc3c(C)cc(C)cc3[nH]c2=O)cc1	AHR act 59
COc1cccc(N2CCN(C(=O)CCS(=O)(=O)c3ccc4c(c3)oc(=O)n4C)CC2)c1	ALR inh 98
CC(/C=N/n1c(-c2ccccn2)n[nH]c1=S)=C\c1ccccc1	ALR inh 95.7
CC(c1ccccc1)N1C(=O)c2ccc(C(=O)Nc3ccccc3C(=O)O)cc2C1=O (stereo not given)	ALR inh 97.6
COc1cccc(OC)c1C(=O)N1CCN(C(=O)c2ccc(-c3ccccc3)cc2)CC1	none
Cc1cc(C)cc(NC(=S)N2CCN(c3ncccn3)CC2)c1	none
O=C(O)c1cc(NCc2ccccc2C(F)(F)F)ccc1N1CCOCC1	none
Cc1c(C(=O)N2CCN(S(C)(=O)=O)CC2)oc2ccccc12	none
COc1ccc(N=c2oc3cc(O)ccc3cc2C(=O)NCC2CCCO2)c(OC)c1 (stereo not given)	none
CSc1ccc(NC(=O)NCc2ccccc2)cc1	none
CCCc1cc(=O)[nH]c(SCC(=O)Nc2sc3c(c2C#N)CCC(C)C3)n1 (stereo not given)	ALR inh 89.3
O=C(Nc1nnc(C2CCCCC2)s1)c1ccco1	none
CCOc1ccc(CCNC(=O)CS(=O)Cc2nc(-c3ccccc3Cl)oc2C)cc1OCC (stereo not given)	ALR inh 99
COc1cc(COCC(O)CN2CCc3ccccc3C2)cc(OC)c1OC (stereo not given)	none
CCN(CC)CCn1c2c(c(SCC(=O)Nc3ccc(C(C)C)cc3)nc1=O)CCCC2	none
COc1cccc2cc(-c3csc(CCn4nc(C)cc4C)n3)c(=O)oc12	ALR inh 98
COc1ccccc1C(=O)N/C(=C\c1ccccc1)C(=O)NCc1ccco1	none (no result: ALR inh)
COc1ccc(N(C(=O)CNC(=O)c2cccs2)C(C(=O)NCC2CCCO2)c2ccccc2)cc1 (stereo not given)	none
COc1ccc(/C=N/NC(=O)c2cc(-c3ccc4c(c3)OCO4)n[nH]2)cc1OC	AHR act 73
Cc1ccccc1-n1c(SCC(=O)Nc2ccccc2Cl)nc2n[nH]c(C)c2c1=N	AHR act 61.9
COC(=O)CCCC(=O)NC(C)c1cnn(-c2ccccc2C)c1C (stereo not given)	none
COc1ccccc1/C=C/c1ccc2cccc(O)c2n1	AHR act 75
Cc1c(NC(=O)c2ccc(-c3ccccc3)cc2)cccc1C(=O)O	none
CCOc1ccccc1NC(=O)CCSc1nc2n[nH]c(C)c2c(=N)n1-c1ccccc1Cl	none
COc1ccc(-c2ccc(CCC(=O)O)n2-c2ccccc2OC)cc1	ALR inh 99
Cc1cccc(N(C(=O)CCC(=O)Nc2cc(C)on2)C(C(=O)NC2CCCC2)c2ccncc2)c1 (stereo not given)	none
Cc1cccc(-c2oc3ccccc3c2C#CCCCCO)c1	none
Brc1ccccc1-c1csnn1	none
Cc1nc(C)c(CC(=O)N/N=C/c2ccc(O)cc2)c(=O)[nH]1	ALR inh 90
c1ccc(-c2n[nH]c(-c3ccccn3)n2)nc1	none
Nc1ccc(N2CCN(CCCCN3C(=O)C4CCCN4C3=O)CC2)cc1 (stereo not given)	ALR inh 99.2
O=C(NNS(=O)(=O)c1ccccc1)c1sccc1-n1cccc1	none (no result: Mot1-301 SUMO)
OCCCn1c(CCNc2nc(-c3ccc(F)cc3)cs2)nc2cc(C(F)(F)F)ccc21	AHR act 51
Cc1ccc(NC(=S)N2CCCC(c3nc4ccccc4[nH]3)C2)cc1 (stereo not given)	Mot1-301 SUMO 522.7
COc1ccc(C=O)cc1OC(=O)C1(C)Cc2ccccc2C(=O)O1 (stereo not given)	none (no result: ALR inh)
O=C(O)CCc1ccc(-c2ccccc2)n1NC(=O)c1sc2ccccc2c1Cl	ALR inh 98
O=C(OC1Cn2c(=O)ccc(=O)n2C1)c1ccccc1	none (no result: ALR inh)
O=S(=O)(c1cccc(-c2nnc(SCc3nc4ccccc4s3)o2)c1)N1CCOCC1	ALR inh 98
CCOc1ccc(CCNC(=O)CS(=O)Cc2nc(-c3ccc(OC)cc3)oc2C)cc1OCC (stereo not given)	ALR inh 99
Cc1ccc(N(CC(=O)NCc2ccc3c(c2)OCO3)S(=O)(=O)c2c(C)noc2C)cc1	ALR inh 97
COc1ccc(/C(C)=N/NC(=O)Cc2c(C)nc(C)[nH]c2=O)cc1	none
CCCNC(=O)CSCc1nc(-c2ccc(SC)cc2)oc1C	ALR inh 98.8
CCOc1ccc2nc(NC(=O)c3cccc(-c4cc5ccccc5oc4=O)c3)sc2c1	none (no result: ALR inh)
COc1ccc(CCNC(=O)COc2ccc(-c3ccc(C)cc3)cc2)cc1OC	none
O=C1NN(c2ccccc2)C(=O)/C1=C\c1cccc(OC(=O)c2cccs2)c1	ALR inh 89
